Results on 54 compounds are retold here after the supplement of paper PMC10670038.

Molecules are shown by their SMILES. Where a name gives a salt, the structure may show the parent alone. ± gives the standard deviation of the averaged measurements. In all, about 2,000 compounds were measured (“relative cell viability vs DMSO, compound alone”: median about 1.1, lowest 2% from about 0.29 on). Shown is part of a subset that was picked to be rich in the lowest values.

This experiment has as its system TE10. Put plainly: relative cell viability vs DMSO, compound alone (fraction); TE10 is an esophageal squamous carcinoma line; higher = less cytotoxic. The conditions noted are these: 2 µM; 48 h. As for the experimental part:
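TE10 ESCC cells (1,000/well, 384-well plates) were treated with Selleck bioactive library compounds at 2 uM alone for 48 h. Viability was read by CellTiter-Glo and expressed relative to DMSO wells. Two technical replicates (A, B).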
On to `CCCCCCCCCCCCCCCC(=O)OCC(O)C1OC(=O)C(O)=C1O` [L-Ascorbyl 6-palmitate], for which the relative cell viability was determined as 1.14 ± 0.031. The compound `O=C(O)CCCc1c[nH]c2ccccc12` [3-Indolebutyric acid (IBA)] registered a relative cell viability of 1.1 ± 0.024.

Turning to `O=C(/C=C/c1ccc(CN(CCO)CCc2c[nH]c3ccccc23)cc1)NO` [LAQ824 (Dacinostat)], the relative cell viability is 0.0682 ± 0.006.

`OCc1c[nH]c2ccccc12` [Indole-3-carbinol] gave a relative cell viability of 1.14 ± 0.048. Consider `CCc1c(O)cc(O)c(C(=O)c2ccc(OCCN3CCOCC3)c(OC)c2)c1CC(=O)N(CCOC)CCOC`, for which the relative cell viability stood at 0.546 ± 0.009. The result for `CC(C)/N=c1\cc2n(-c3ccc(Cl)cc3)c3ccccc3nc-2cc1Nc1ccc(Cl)cc1` [Clofazimine] reads 0.929 ± 0.062. On to `CC(C)CC(N)=O` [Isovaleramide], for which the relative cell viability was 1.1 ± 0.057. The result for `CN1CCc2c(c3ccccc3n2Cc2ccc(C(=O)NO)cc2)C1` [Tubastatin A] reads 1.14 ± 0.023; that for `COc1cc(C(=O)NS(=O)(=O)c2ccccc2C)ccc1Cc1cn(C)c2ccc(NC(=O)OC3CCCC3)cc12` [Zafirlukast], 1.03 ± 0.033; that for `Cn1cc(CNCC2CCN(c3ncc(C(=O)NO)cn3)CC2)c2ccccc21`, 0.078 ± 0.0008. Take `CN1CCc2c(c3ccccc3n2Cc2ccc(C(=O)NO)cc2)C1` [Tubastatin A HCl]: the relative cell viability turned out to be 0.9558 ± 0.0063. For `CCOc1ccc2nc3cc(N)ccc3c(N)c2c1` [Ethacridine lactate monohydrate] the value was 1.033 ± 0.0023. In turn, `CCN(CC)CCCCNc1ncc2cc(-c3cc(OC)cc(OC)c3)c(NC(=O)NC(C)(C)C)nc2n1` displayed a relative cell viability of 1.23 ± 0.029. `NC1CC1c1ccc(-c2cccc(O)c2)cc1` (centres undefined) gave a relative cell viability of 1.09 ± 0.03. As for `N[C@@H]1CCCN(c2c(/C=C3\SC(=O)NC3=O)cccc2-c2ccccc2)C1`, the relative cell viability was found to be 1.03 ± 0.047.

For the compound `CN(C)c1cccc(-c2c3c(=O)n(-c4ccccc4Cl)[nH]c3cc(=O)n2C)c1`, the relative cell viability came to 0.959 ± 0.036. `CC(C)C[C@H](NC(=O)[C@H](Cc1ccccc1)NC(=O)c1cnccn1)B(O)O` [Bortezomib (PS-341)] yielded a relative cell viability of 0.09 ± 0.011.

In the case of `Nc1ccccc1NC(=O)c1cnccn1`, the relative cell viability is 1.11 ± 0.037. In turn, `CC(C)C[C@H](NC(=O)[C@@H](NC(=O)c1cccc(-c2ccccc2)n1)[C@@H](C)O)B(O)O` displayed a relative cell viability of 0.0932 ± 0.003.

Compound `CC(C)C[C@H](NC(=O)CNC(=O)c1cc(Cl)ccc1Cl)B(O)O` registered a relative cell viability of 0.341 ± 0.023. The result for `CNC(=O)[C@H](Cc1ccccc1)NC(=O)[C@H](CC(C)C)[C@H](CSc1cccs1)C(=O)NO` [Batimastat (BB-94)] reads 0.884 ± 0.076; that for `Cc1cc2c(cc1CC(=O)c1sccc1S(=O)(=O)Nc1onc(C)c1Cl)OCO2` [Sitaxentan sodium], 1.06 ± 0.022. In the case of `CC(C)(O)CC(=O)NCCn1ccc2ncnc(Nc3ccc(Oc4cccc(C(F)(F)F)c4)c(Cl)c3)c21`, the relative cell viability amounted to 1.17 ± 0.07. Compound `Oc1ccc(Nc2nc(-c3ccc(Cl)cc3)cs2)cc1` registered a relative cell viability of 1.11 ± 0.019.

Regarding `COc1cc(C=O)ccc1O` [Vanillin], the relative cell viability was determined as 1.11 ± 0.027. `Cc1cc(Nc2cc(N3CCN(C)CC3)nc(/C=C/c3ccccc3)n2)n[nH]1` yielded a relative cell viability of 0.856 ± 0.03. `Cc1cc(Nc2cc(N3CCN(C)CC3)nc(/C=C/c3ccccc3)n2)n[nH]1` [ENMD-2076 L-(+)-Tartaric acid] had a relative cell viability of 0.808 ± 0.069. In the case of `Cc1cc(C)nc(NS(=O)(=O)c2ccc(N)cc2)n1` [Sulfamethazine], the relative cell viability came to 1.1 ± 0.044.

Compound `COCCCC/C(=N\OCCN)c1ccc(C(F)(F)F)cc1` [Fluvoxamine maleate] showed a relative cell viability of 1.21 ± 0.041. Turning to `COC(=O)[C@]12CCC(C)(C)C[C@H]1[C@H]1C(=O)C=C3[C@@]4(C)C=C(C#N)C(=O)C(C)(C)[C@@H]4CC[C@@]3(C)[C@]1(C)CC2` [Bardoxolone Methyl], the relative cell viability amounted to 0.272 ± 0.0085. In turn, `CC1(C)CC[C@]2(NC(=O)C(C)(F)F)CC[C@]3(C)[C@H](C(=O)C=C4[C@@]5(C)C=C(C#N)C(=O)C(C)(C)[C@@H]5CC[C@]43C)[C@@H]2C1` [Omaveloxolone (RTA-408)] yielded a relative cell viability of 0.59 ± 0.032. For `N#Cc1ccc(-c2csc(NN=C3CCCC3)n2)cc1` [Remodelin], the relative cell viability was 1.121 ± 0.0093. In the case of `COc1cc2ncnc(Nc3ccc(Cl)cc3F)c2cc1OC`, the relative cell viability is 0.999 ± 0.16. For `COc1cc(C(=O)NC2CCCNC2)cc(OC)c1OC` (centres undefined) [Troxipide], the relative cell viability was 1.13 ± 0.016. Take `NC(=O)Nc1sc(-c2ccc(F)cc2)cc1C(N)=O`: the relative cell viability was 0.98 ± 0.072. The result for `NC(=O)Nc1cc(-c2cccc(F)c2)sc1C(=O)N[C@H]1CCCNC1` reads 0.259 ± 0.021. `C[N+](C)(C)C[C@H](O)CC(=O)[O-]` [L-carnitine] had a relative cell viability of 1.04 ± 0.016. As to `NC(=O)N1CCC(CC(=O)N2CCC([C@H]3c4ncc(Br)cc4CCc4cc(Cl)cc(Br)c43)CC2)CC1` [Lonafarnib], the relative cell viability came out at 1.06 ± 0.049. The compound `CNC[C@H](O)[C@@H](O)[C@H](O)[C@H](O)CO` [Meglumine] gave a relative cell viability of 1.008 ± 0.0073. For `COc1ccc(-c2ccc3ncc4c(c3c2)n(-c2ccc(N3CCNCC3)c(C(F)(F)F)c2)c(=O)n4C)cn1` the value was 0.0662 ± 0.0018; for `COc1cc(-c2cc(-c3ccc(N4CCNCC4)cc3)cnc2C)cc(OC)c1OC`, 1.16 ± 0.019; for `Nc1ccc(-c2ccc3ncc4ccc(=O)n(-c5cccc(C(F)(F)F)c5)c4c3c2)cn1` [Torin 2], 0.378 ± 0.014. For `COc1cc(-c2cc(-c3cccc(O)c3)cnc2N)cc(OC)c1OC`, the relative cell viability turned out to be 1.21 ± 0.0055.

`COc1ccc(COc2cc3oc(=O)c4cc(C(C)O)ccc4c3cc2OC)cc1` (centres undefined) [Palomid 529 (P529)] displayed a relative cell viability of 1.14 ± 0.025.

`COCCOC(=O)C1=C(C)NC(C)=C(C(=O)OC/C=C/c2ccccc2)C1c1cccc([N+](=O)[O-])c1` (centres undefined) [Cilnidipine] showed a relative cell viability of 1.15 ± 0.055. On to `NCCCC[C@@H]1NC(=O)[C@@H](Cc2ccccc2)NC(=O)[C@H](CC(=O)O)NC(=O)CNC(=O)[C@H](CCCN=C(N)N)NC1=O` [Cyclo (-RGDfK)], for which the relative cell viability stood at 1.1 ± 0.024. In turn, `CCCCN(Cc1ccc(C(=O)NO)cc1)C(=O)Nc1ccccc1` [Nexturastat A] returned a relative cell viability of 0.716 ± 0.074. In turn, `CC(=O)Nc1ccc(C(=O)Nc2ccccc2N)cc1` [CI994 (Tacedinaline)] yielded a relative cell viability of 1 ± 0.017. In turn, `CC(C)[C@H](C(=O)Nc1ccc(C(=O)NO)cc1)c1ccccc1` registered a relative cell viability of 0.221 ± 0.015. For `O=C(NC[C@H]1CN(c2ccc(N3CCOCC3=O)cc2)C(=O)O1)c1ccc(Cl)s1` [Rivaroxaban] the value was 1.04 ± 0.076; for `C[C@]12CCC3=C4CCC(=O)C=C4CC[C@H]3[C@@H]1CC[C@@]2(O)CC#N` [Dienogest], 1.19 ± 0.024. The result for `COc1ccc(-c2cnc3c(-c4cccc5ncccc45)cnn3c2)cc1` reads 1.171 ± 0.0012; that for `CC(C)Oc1ccc(-c2cnc3c(-c4ccnc5ccccc45)cnn3c2)cc1`, 1.19 ± 0.027; that for `c1cc(-c2cnn3cc(-c4ccc(N5CCNCC5)cc4)cnc23)c2cccnc2c1`, 0.0982 ± 0.0034.
